Measured values as given in PubChem BioAssay AID493012 (Sanford-Burnham Center for Chemical Genomics, 2011).
Among all 330,000 compounds or so, about 930 (0.28%) were called active. Only a selection was taken, and actives are over-represented in it overall. Values without a mark were called inactive.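 How the source made its calls: active means inhibition of at least 40% at 20 µM, with no more than 30% in the related APOBEC3A deaminase screen; inactive means the rest.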

What follows are compounds tested against DNA dC->dU-editing enzyme APOBEC-3G (Homo sapiens) (UniProt Q9HC16) (assay: APOBEC3G DNA deaminase inhibitors, primary screen, biochemical, fluorescence, single-stranded DNA substrate, uHTS (AID 493012;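 further: plate controls were DMSO wells with A3G for no effect and wells lacking A3G enzyme for full effect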)). Details: recombinant A3G, ssDNA deamination FAM/TAMRA fluorescence; at 20 µM; hits give high values.
DNA dC->dU-editing enzyme APOBEC-3G (Homo sapiens), sequence (Q9HC16 whole entry, looked up): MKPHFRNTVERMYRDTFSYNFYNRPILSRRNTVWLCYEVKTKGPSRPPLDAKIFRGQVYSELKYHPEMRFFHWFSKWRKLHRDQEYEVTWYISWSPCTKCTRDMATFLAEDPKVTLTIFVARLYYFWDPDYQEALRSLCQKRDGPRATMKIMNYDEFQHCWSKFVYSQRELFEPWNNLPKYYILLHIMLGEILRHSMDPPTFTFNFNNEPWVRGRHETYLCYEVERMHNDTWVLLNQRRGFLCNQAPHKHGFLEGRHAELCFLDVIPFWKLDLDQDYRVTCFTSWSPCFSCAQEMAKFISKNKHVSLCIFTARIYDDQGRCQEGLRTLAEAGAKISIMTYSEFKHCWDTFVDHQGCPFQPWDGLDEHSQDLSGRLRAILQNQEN
For `COC(=O)N(c1ccc(OC)cc1)P1(=S)OCCC(C)O1` (stereo not given), the inhibition was 69.7% (active).
For `CCCC[N+]1(C)C2CC(OC(=O)C(CO)c3ccccc3)CC1C1OC12` (stereo not given), the inhibition was -0.137%.
`Cc1cccc(-n2c(O)c(/C=N/N3CCOCC3)c(=O)[nH]c2=S)c1` was tested, and the inhibition was -9.2%.
For `CCN1CCN(Cc2cc(OC)c3c(c2)OCO3)CC1`, the inhibition was -5.01%.
Work on `Cn1c(O)c(C=NCCN2CCNCC2)c(=O)n(C)c1=O` yielded an inhibition of -1.92%.
